Only some compounds are listed: those with a hit (about 19% of all), similar ones and a draw of the others.
DT40 TDP1 no CPT = qHTS for Inhibitors of human tyrosyl-DNA phosphodiesterase 1 (TDP1): qHTS in cells in absence of CPT | hit rate 15% among 420,000 | Potency, µM (titrated, usually from 46.2 µM), without a hit: at the highest dose activity change, negative = growth inhibition, hits mostly inhibitors | DT40 Tdp1-/- hTDP1 cells, no CPT, ATP luminescence, 48 h | AID 686978, 2013; also: potency is read from the fitted curve at half-maximal effect; nearly all actives have a fitted effect of over 55% in size
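Luminescent ATP content (CellTiter-Glo) served as the growth readout. Knockout chicken DT40 cells expressing human TDP1 were exposed to compounds without camptothecin for a minimum 48 hr at 37 °C.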
IL1B secr inh = blocks inflammasome-driven IL-1 beta release | THP-1 LPS/ATP IL-1B secretion, AlphaLISA, 16 h; hits give low values | activity change, % at 57.5 µM | hit rate 4.7% among 360,000 | AID 743279; in the data active = activity change below about -50%; inconclusive = mostly about -30% to -49%
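THP-1 cells pretreated 1 hr with compounds (up to 57.5 uM final), then stimulated with LPS (250 ng/mL final) plus ATP (1.25 mM final); secreted IL-1B measured by AlphaLISA after 16 hr, decreased signal indicating inhibition.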
HT1080-NT tox = kills 2HG-producing HT-1080-NT fibrosarcoma cells. hit rate 1.6% among 360,000. Potency, µM (doses to about 46.1 µM), for inactives: top-dose activity, negative = less viability, most hits filed as cytotoxic. HT-1080-NT fibrosarcoma viability, CellTiter-Glo ATP luminescence, 48 h. AID 686970;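 also: NT is the 2HG producing partner of a matched IDH1 knockdown line; potency is read from the fitted curve at half-maximal effect; 0% = DMSO-treated cells and -100% = media-only wells without cells; nearly all actives have a fitted effect of over 55% in size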
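HT-1080-NT fibrosarcoma cells (2HG-overproducing), 750 cells/well in RPMI with 5% FBS, dosed after 2 h and incubated 48 h at 37C. CellTiter-Glo luminescence normalized to DMSO and no-cell wells; concentration-response curves fitted and classed.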
HT1080 IDH1KD tx = HT-1080 IDH1 knockdown cell toxicity (counter line); AID 686971; Potency, µM (doses to about 46.1 µM), for the others: top-dose activity, negative = toxicity, actives largely listed as cytotoxic; HT-1080 IDH1 knockdown viability, ATP luminescence, 48 h; hit rate 2% among 360,000;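 also: potency is read from the fitted curve at half-maximal effect; 0% = DMSO wells and -100% = cell-free medium wells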
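IDH1KD HT-1080 cells, 750/well, RPMI + 5% FBS; compound pinned after 2 h settling; 48 h, 37 °C; CellTiter-Glo luminescence; % activity normalised to DMSO and no-cell wells; curves fitted, classed by r2 and efficacy.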
DT40 TDP1 CPT = growth inhibition of DT40 Tdp1-/-;hTDP1 cells with camptothecin (screen for TDP1 inhibitors); chicken DT40 Tdp1-/-;hTDP1 cells + 20 nM CPT, ATP luminescence, 48 h; Potency, µM (doses to about 46.2 µM), inactives show at the highest dose activity change, negative = growth inhibition, usual class: inhibitors; hit rate 12% among 420,000; AID 686979; also: potency is read from the fitted curve at half-maximal effect; nearly all actives have a fitted effect of over 55% in size
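Chicken DT40 Tdp1-/- cells complemented with human TDP1, 400 cells/well, exposed to compounds plus 20 nM camptothecin for at least 48 h at 37 C; viability read as ATP content by CellTiter-Glo luminescence.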
Active calls of the source: *; ? = inconclusive; nt = not tested or not shown; [ ] = remark or other dose. Unless noted, calls follow the shape of the dose curve; as a rule, active = well fitted curve in the direction sought with a large enough effect; inconclusive = small, poorly fitted or top-dose-only effect, or another doubt; inactive = no such curve, though single readings can be large; an effect the other way counts as inactive or inconclusive. Unless noted, % is scaled to controls: 0 for no effect and ±100 for the full control effect.

SMILES	DT40 TDP1 no CPT	IL1B secr inh	HT1080-NT tox	HT1080 IDH1KD tx	DT40 TDP1 CPT
CC(C)Oc1ccc(CNC(=O)c2ccc3c(c2)N(Cc2ccc(F)cc2)CCS3)cc1	7.31µM*	nt	nt	nt	10.3µM*
NC(=O)c1ccccc1NC(=O)C1CCCN(c2ncnc3onc(-c4ccc(F)cc4)c23)C1 (stereo unspecified)	14.6µM*	nt	nt	nt	13µM*
CNC(=O)C(C)Sc1ccc(S(=O)(=O)N2CCOCC2)cn1 (stereo unspecified)	-5.8%	-6.4	0.5%	-5.3%	-18.3%
CCOC(=O)COc1ccc(/C=C2\NC(=S)N(CC)C2=O)cc1	-24.1%	-26.4	-5.1%	-4.3%	-8.6%
CC[N+](CC)(CC#Cc1ccccc1)CC(=O)c1ccc(Cl)cc1	5.8µM*	-3.2	-0.2%	-9.9%	5.8µM*
Cc1nc(-c2ccc(NC(=O)C3CCCCC3)cc2)cs1	20.6µM*	-14.4	-8.4%	-11.4%	-22.4%
Cn1c(=O)c2c(nc(NCCc3ccccc3)n2Cc2ccc(Cl)c(Cl)c2)n(C)c1=O	6.51µM*	nt	nt	nt	?
Cc1onc(-c2c(F)cccc2Cl)c1C(=O)Nc1sc2c(c1C(N)=O)CCC2	11.2µM*	?	11.2µM*	14.1µM*	11.2µM*
CCN1CCCc2cc(CN(CCN3CCOCC3)C(=S)Nc3ccc(OC)c(Cl)c3)ccc21	9.2µM*	0.0	0.4%	-2.5%	?
CCOC(=O)CC(=O)CSc1nc(-c2cccnc2)cc(C)c1C#N	7.6%	15.5	-0.2%	-6.8%[9.24 µM]	10.2%
Cc1cccc(C)c1-n1nnnc1C(c1ccnc2ccccc12)N1CCN(CCN(C)C)CC1 (stereo unspecified)	?	2.6	-9.9%	6.7%	?
COc1ccc(-n2c(SCC(=O)NC3CC3)nc3ccccc3c2=O)cc1OC	7.9%	6.9	11.2%[9.24 µM]	3.6%	-16.8%
Cc1[nH]nc(N=CC2=C(O)CC(C)(C)CC2=O)c1-c1ccc(Cl)cc1	11.6µM*	-7.3	4.4%	1.0%	11.6µM*
CC1=NNC(=O)/C1=C\c1cn(-c2ccccc2)nc1-c1cccs1	2.59µM*	-96.2*	8.2µM*	8.2µM*	2.59µM*
COc1ccccc1OCCN(C#N)c1nc(N(C)C)nc(N(C)C)n1	?	-77.3*	4.6%	2.4%	20.6µM*
O=C(CNS(=O)(=O)c1cccs1)N1CCN(c2cccc(C(F)(F)F)c2)CC1	20.6µM*	nt	nt	nt	16.4µM*
Nc1c(C(=O)NCc2ccc(Cl)cc2)sc2nc(-c3ccc(F)cc3)ccc12	20.6µM*	nt	nt	nt	18.4µM*
Cc1cc(N2CCN(C(c3ccccc3)c3ccccc3)CC2)n2ncnc2n1	?	23.3	0.8%	-1.2%	23.1µM*
Cc1cccc2nc(-c3cccnc3)c(Nc3ccc(C(C)C)cc3)n12	16.4µM*	nt	nt	nt	?
O=P(COCCOCCOCCOCP(=O)(c1ccccc1)c1ccccc1)(c1ccccc1)c1ccccc1	?	-11.7	4.0%	8.7%	-25.3%
CCOC(=O)C(=Cc1ccc(N(C)C)cc1)C(=O)c1ccccc1	?	-74.7*	?	?	16.4µM*
Cc1cccc(NC(=O)c2c(F)c(F)c(F)c(F)c2F)c1	17.6%	-4.7	-1.4%	-1.2%	-6.2%
CCC(C)[C@H](N)c1nnc(SCC(=O)c2ccc(Cl)cc2)o1 (stereo partly specified)	7.08µM*	-5.3	1.3%	-4.6%	3.98µM*
COc1cccc2c1OC[C@@H](CO)[C@H]2N(C)C(=O)Nc1ccccc1	-0.3%	17.8	12.9%	6.4%	-5.1%
O=C(C(c1ccccc1)C(O)c1ccccc1)N1CCOCC1 (stereo unspecified)	-5.3%	-3.9	9.1%	6.3%	-13.8%
COc1ccc(-n2cnc3cc([N+](=O)[O-])ccc32)cc1	-17.3%	-29.1	7.1%	14.4%	1.8%
CCC(C)[C@H]1COCCS(=O)(=O)N1Cc1ccc(Br)cc1 (stereo partly specified)	16.4µM*	-3.1	-0.8%	21.9%	17.8µM*
COC(=O)COc1ccc(-c2nn(C)c(=O)c3ccccc23)cc1	-19.0%	7.0	0.1%	9.7%	-2.7%
CCN(CC)C(=O)c1cc2c(=O)n3cccc(C)c3nc2n1C	?	-18.9	19.6%	16.6%	-17.9%
